The entries come from a sample that favours hits as a whole.
DT40 TDP1 no CPT: qHTS for Inhibitors of human tyrosyl-DNA phosphodiesterase 1 (TDP1): qHTS in cells in absence of CPT. hit rate 15% among 420,000. Potency, µM (titrated, usually from 46.2 µM), for the others: top-dose activity change, negative = growth inhibition, usual class: inhibitors. AID 686978, 2013. DT40 Tdp1-/- hTDP1 cells, no CPT, ATP luminescence, 48 h; note: potency is the fitted concentration of half-maximal effect; nearly all actives have a fitted effect of over 55% in size
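Luminescent ATP content (CellTiter-Glo) served as the growth readout. Knockout chicken DT40 cells expressing human TDP1 were exposed to compounds without camptothecin for a minimum 48 hr at 37 °C.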
ALOX12 inh: ALOX12 (human) lipoxygenase inhibition; P18054; purified 12hLO, xylenol orange hydroperoxide absorbance; Potency, µM (top dose mostly 108 µM), for the others: at the top dose activity change, negative = inhibition, actives largely listed as inhibitors; hit rate 1.1% among 580,000; AID 1671190; note: potency is the fitted concentration of half-maximal effect
Target sequence (P18054 whole entry, looked up): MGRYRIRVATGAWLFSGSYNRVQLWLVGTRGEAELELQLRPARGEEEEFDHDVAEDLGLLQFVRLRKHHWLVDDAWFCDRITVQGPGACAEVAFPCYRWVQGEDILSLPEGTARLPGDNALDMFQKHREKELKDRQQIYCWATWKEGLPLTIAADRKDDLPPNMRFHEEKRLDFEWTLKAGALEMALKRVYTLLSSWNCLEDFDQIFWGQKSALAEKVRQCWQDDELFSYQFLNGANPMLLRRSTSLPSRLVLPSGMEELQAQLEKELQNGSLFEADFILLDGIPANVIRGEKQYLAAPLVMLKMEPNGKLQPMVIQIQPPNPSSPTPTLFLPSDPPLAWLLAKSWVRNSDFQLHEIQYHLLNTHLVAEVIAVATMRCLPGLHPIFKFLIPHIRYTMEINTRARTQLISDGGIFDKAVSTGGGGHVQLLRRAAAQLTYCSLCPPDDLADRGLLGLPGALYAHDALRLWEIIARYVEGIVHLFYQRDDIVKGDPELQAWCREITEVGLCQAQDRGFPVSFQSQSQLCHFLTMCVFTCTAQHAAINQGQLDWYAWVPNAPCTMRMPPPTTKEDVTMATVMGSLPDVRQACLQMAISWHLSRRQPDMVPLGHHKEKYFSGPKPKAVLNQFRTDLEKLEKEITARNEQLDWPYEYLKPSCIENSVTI
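Purified human 12hLO (150 nM final) in 25 mM Hepes, 0.01% Triton X-100, pH 7.0 was preincubated 15 min at room temperature with compound. Then 40 uM arachidonic acid was added, 30 min. Hydroperoxide was read by Fe-XO absorbance ratio 573/405 nm.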
HT1080NT lethal: kills 2HG-producing HT-1080-NT fibrosarcoma cells. Potency, µM (doses to about 46.1 µM), for the others: top-dose activity, negative = less viability, usual class: cytotoxic. HT-1080-NT fibrosarcoma viability, CellTiter-Glo ATP luminescence, 48 h. hit rate 1.6% among 360,000;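 note: NT is the 2HG producing partner of a matched IDH1 knockdown line; potency is the fitted concentration of half-maximal effect; 0% = DMSO-treated cells and -100% = media-only wells without cells; nearly all actives have a fitted effect of over 55% in size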
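HT-1080-NT; 750 cells/well; 5% FBS RPMI; 48 h compound, 37 degrees C; CellTiter-Glo luminescence; curve fitting and curve-class assignment.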
TDP1 cell CPT: DT40-hTDP1 cell growth loss with CPT; chicken DT40 Tdp1-/-;hTDP1 cells + 20 nM CPT, ATP luminescence, 48 h; Potency, µM (titrated, usually from 46.2 µM), inactives show top-dose activity change, negative = growth inhibition, actives largely listed as inhibitors; hit rate 12% among 420,000; AID 686979; note: potency is the fitted concentration of half-maximal effect; nearly all actives have a fitted effect of over 55% in size
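Chicken DT40 Tdp1-/- cells stably complemented with human TDP1 were seeded at 400 cells/well in medium containing 20 nM camptothecin, exposed to pin-transferred compounds, and grown at 37 °C for at least 48 hr. Viability was read as ATP luminescence.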
IL1B secr inh: inhibitors of inflammasome signaling (IL-1 beta secretion). hit rate 4.7% among 360,000. activity change, % at 57.5 µM. THP-1 LPS/ATP IL-1B secretion, AlphaLISA, 16 h; hits give low values; in the data active = activity change below about -50%; inconclusive = mostly about -30% to -49%
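Secreted IL-1B measured by AlphaLISA bead assay after 16 h compound exposure of THP-1 cells; compounds (final up to 57.5 uM) added 1 h before LPS (250 ng/mL) and ATP (1.25 mM) stimulation; lower signal means less secretion.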
HT1080 IDH1KD tx: HT-1080 IDH1 knockdown cell toxicity (counter line). Potency, µM (doses to about 46.1 µM), inactives show top-dose activity, negative = toxicity, usual class: cytotoxic. AID 686971. hit rate 2% among 360,000. HT-1080 IDH1 knockdown viability, ATP luminescence, 48 h;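 note: potency is the fitted concentration of half-maximal effect; 0% = DMSO wells and -100% = cell-free medium wells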
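Knockdown cells (IDH1KD HT-1080) received compounds 2 h after plating at 750 cells/well and were kept 48 h at 37 °C in 5% FBS RPMI. A CellTiter-Glo luminescence read gave % activity for curve fitting.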
* = called active by the depositor; ? = inconclusive; . = not tested or not shown; [ ] = remark or other dose. Unless noted, calls come from the whole dose curve; as a rule, active = well fitted curve in the direction sought with a large enough effect; inconclusive = small, poorly fitted or top-dose-only effect, or another doubt; inactive = no such curve, though single readings can be large; an effect the other way counts as inactive or inconclusive. Unless noted, % is set by controls: 0 for no effect and ±100 for the full control effect.

SMILES | DT40 TDP1 no CPT | ALOX12 inh | HT1080NT lethal | TDP1 cell CPT | IL1B secr inh | HT1080 IDH1KD tx
O=C1NC(=O)C(=CN2CCc3ccccc32)C(=O)N1 | -5.2% | -2.9% | 5.8% | ? | -6.0 | -4.1%
Cc1c(CC(=O)N2CCN(Cc3ccccc3)CC2)c(=O)oc2cc(O)ccc12 | . | 6.4% | . | . | . | .
O=C(NC[C@H]1C[C@@H]2CCN1C[C@@H]2CN1CCN(c2ccccn2)CC1)Nc1ccsc1 | . | 74.0% | . | . | . | .
C[C@@]12OC(=O)[C@]1([C@@H](O)[C@@H]1C=CCCC1)NC(=O)[C@H]2CCCl | . | -8.7%[57.4 µM] | . | . | . | .
COc1cc(C)c(-c2nc(CN3C[C@@H]4C[C@@H](C3)c3cccc(=O)n3C4)c(C)o2)cc1C | ? | ? | -20.3% | ? | -114.7* | -12.8%
O=C(CCN1CC2CCC(CC2)C1)c1cccs1 | 4.11µM* | -11.5% | 20.1% | 2.06µM* | -29.1 | ?
Cc1ccc(OCC(=O)N2CCN(Cc3ccc4c(c3)OCO4)CC2)cc1C | -27.3% | -18.6% | -6.3% | -6.3% | -7.7 | -12.1%
CS(=O)(=O)N(CC(=O)N1CCN(Cc2ccc3c(c2)OCO3)CC1)Cc1ccc(Cl)cc1 | ? | -4.2% | -9.3% | 11.2µM* | -13.9 | ?
CC(C)c1ccc(NC(=O)c2ccc3c(c2)CCN3S(=O)(=O)c2ccccc2)cc1 | 5.8µM* | -20.9% | . | 4.61µM* | . | .
O=[N+]([O-])c1cccc(CN2CCN(Cc3ccc(Br)cc3)CC2)c1 | -29.3% | ? | -22.1% | ? | -24.6 | -27.1%
Cc1nc(N2CCN(Cc3ccccc3)CC2)nc2c1C(=O)CC(C)C2 (configuration not stated) | 16.4µM* | 0.0% | -4.1% | 18.4µM* | 0.0 | -19.3%
CN(Cc1ccccc1)C1CCCN(C(=O)COc2ccccc2Cl)C1 (configuration not stated) | 16.4µM* | -0.6% | -7.6% | ? | -8.4 | -1.6%
CCCCn1c(=O)c(C(=O)Nc2ccsc2C(=O)OC)c(O)c2ccccc21 | 5.17µM* | 9.0% | 0.7% | 20.6µM* | 22.3 | -9.2%
CCCN(CCC)C(=O)C(CCC(=O)OCCCN1CCN(CCOC(=O)Cc2c(C)n(C(=O)c3ccc(Cl)cc3)c3ccc(OC)cc23)CC1)NC(=O)c1ccccc1 (configuration not stated) | 10.6µM* | ? | . | 13.3µM* | . | .
COCCN1CCC(N2CCN(C(=O)Cc3ccc(F)cc3)CC2)C1=O (configuration not stated) | . | -1.7% | . | . | . | .
O=c1[nH]c(O)c(N=Nc2cccc(S(=O)(=O)N3CCOCC3)c2)c(=O)[nH]1 | 16.3% | -16.0% | 5.5% | -10.0% | 10.3 | 6.2%
COc1ccc2c(c1)C1(CCNC1)C(=O)N2 (configuration not stated) | . | 62.8% | . | . | . | .
CCN(CC)C[C@H]1CN2CC[C@H]1C[C@@H]2CNC(=O)NC(C)C | . | 33.6%[176 µM] | . | . | . | .
O=C(c1ccc2c(c1)OCO2)N1[C@H]2CC[C@@H]1c1cnc(-c3ccccc3)nc1C2 | . | -5.1% | . | . | . | .
COP(=O)(OC)C1(O)C(=O)Nc2ccc(Br)cc21 (configuration not stated) | ? | -1.1% | 12.1% | 16.4µM* | 0.0 | 13.9%
CCOC(=O)[C@]12Cc3c(cc(OC)c(OC)c3OC)[C@H]1N(C)C(=O)c1ccccc12 | 20.6µM* | 91.5% | 10.7% | ? | -54.8* | 1.1%
Cc1ccc(-c2cc(-c3ccc(C)cc3)[n+](C)o2)cc1 | 0.326µM* | -7.2% | -18.0% | 0.461µM* | 0.0 | ?
CC12CCC(O)CC1CC[C@@H]1[C@@H]2CCC2(C)[C@H](C3=CC(=O)OC3)CCC12O (some centres not stated) | . | -30.6% | . | . | . | .
Cc1cccc(-n2c(O)c(/C=C/C=Nc3ccccc3)c(=O)[nH]c2=O)c1 | ? | -21.8% | 8.5% | -15.0% | 0.0 | 11.3%
CN(C)C1C(=O)C(C(N)=O)=C(O)C2(O)C(=O)C3=C(O)c4c(O)cccc4C(C)(O)C3CC12 (configuration not stated) | -18.6% | . | -9.7% | -27.0% | -17.2 | -8.4%
SMILES | DT40 TDP1 no CPT | ALOX12 inh | HT1080NT lethal | TDP1 cell CPT | IL1B secr inh | HT1080 IDH1KD tx
COc1cc2c(cc1OCC1CCCC1)N(C(=O)CC(C)C)CC21CCN(CC(=O)O)CC1 | . | 35.4% | . | . | . | .
COc1ccc2c3c([nH]c2c1)C(C)NCC3 (configuration not stated) | ? | 188.7% | -4.8% | 2.59µM* | 0.0 | -0.9%
O=[N+]([O-])c1ccc(N2CCOCC2)c2c1no[n+]2[O-] | 0.164µM* | -1.5% | 5.17µM* | 0.184µM* | -104.7* | 5.17µM*
CCOC(=O)c1cccc(NC2c3ccccc3C(=O)N2Cc2ccco2)c1 (configuration not stated) | 6.51µM* | 4.0% | -12.1% | 11.6µM* | 0.0 | -10.9%
COc1ccccc1CCNCc1cccs1 | . | -48.1% | . | . | . | .
O=C1CCC[C@@H]2[C@H]3CCCN4CCC[C@@H](CN12)[C@@H]34 | . | -13.0%[57.4 µM] | . | . | . | .
c1ccc2c(c1)Sc1ccccc1N2C[C@@H]1CN2CCC1CC2 | -2.9% | . | . | -4.7% | . | .
COc1ccc(Nc2nc(N3CCCC3)nc3ccccc23)c(OC)c1 | ? | -12.9% | ? | ? | -99.1* | 11.2µM*
Cc1c(C(=O)NCc2nccs2)cnn1-c1ncc2c(n1)-c1ccccc1CC2 | 20.6µM* | -3.1% | . | 9.2µM* | . | .
COc1cc2c(cc1OC1CCCC1)NC(=O)C21CCN(Cc2ccccc2)CC1 | . | -11.4%[176 µM] | . | . | . | .
COc1ccccc1N1CCN(C(=O)[C@H]2CN3CCC2C[C@@H]3Cn2cc(CCO)nn2)CC1 (some centres not stated) | . | 19.7% | . | . | . | .
c1ccc2c(CN3CCNCC3)cccc2c1 | . | -1.7%[57.4 µM] | . | . | . | .
COC(=O)C1=C(c2ccc(F)cc2OCc2ccccc2)C[C@@H]2CC[C@H]1N2C(=O)NC1CCN(Cc2ccccc2)CC1 | 23.1µM* | -3.8% | -23.4% | 8.2µM* | ? | -23.5%
CCc1ccc(-n2nc(C)c3c(C(=O)NCCc4ccc(OC)c(OC)c4)cc(C)nc32)cc1 | 18.4µM* | -0.5% | . | 18.4µM* | . | .
Cc1onc(-c2ccccc2Cl)c1C(=O)OCC(=O)c1ccc2c(c1)OCCO2 | 14.6µM* | 0.0% | -18.3% | ? | -20.9 | -19.9%
Cn1cc(C(=O)Cn2cnc3ccccc32)c2ccccc21 | . | 37.4% | . | . | . | .
CN(C[C@H]1CN2CC[C@H]1C[C@@H]2CNS(=O)(=O)c1cccs1)c1ccccc1 | . | -34.6%[176 µM] | . | . | . | .
COc1ccc(-c2cc([C@H]3CN4CC[C@H]3C[C@@H]4CNS(=O)(=O)c3ccc(Cl)cc3)n(C)n2)cc1OC | . | 6.4% | . | . | . | .
O=C(NC[C@H]1C[C@@H]2CCN1C[C@@H]2CN1CCCCC1)c1ccccc1 | . | 8.2%[176 µM] | . | . | . | .
CC(=O)O[C@@]12CO[C@H]1C[C@H](O)[C@@]1(C)C(=O)[C@H](O)C3=C(C)[C@@H](O)C[C@@](O)([C@@H](OC(=O)c4ccccc4)[C@@H]21)C3(C)C | . | -5.5%[57.4 µM] | . | . | . | .
CCCCN1CCC2(COC(=O)N2c2ccncc2)C1 (configuration not stated) | . | -16.1%[176 µM] | . | . | . | .

Assay outcomes as filed in PubChem BioAssay.
